Compound activity deposited in PubChem by National Center for Advancing Translational Sciences (NCATS).
Compounds with a hit are over-represented: about 12% of the library has one in this group of screens.
AmpC inh no detg: inhibitors of E. coli AmpC beta-lactamase without detergent; Potency, µM (highest dose often 57.1 µM), for inactives: at the highest dose activity change, negative = inhibition, most hits filed as inhibitors; P00811; AID 485341; hit rate 0.52% among 330,000; AmpC nitrocefin hydrolysis, absorbance 480 nm, 0.0001% Triton;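 also: plate controls were no compound for no effect and no enzyme for full effect; nearly all actives have a fitted effect of over 20% in size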
Target sequence (P00811 whole entry, looked up): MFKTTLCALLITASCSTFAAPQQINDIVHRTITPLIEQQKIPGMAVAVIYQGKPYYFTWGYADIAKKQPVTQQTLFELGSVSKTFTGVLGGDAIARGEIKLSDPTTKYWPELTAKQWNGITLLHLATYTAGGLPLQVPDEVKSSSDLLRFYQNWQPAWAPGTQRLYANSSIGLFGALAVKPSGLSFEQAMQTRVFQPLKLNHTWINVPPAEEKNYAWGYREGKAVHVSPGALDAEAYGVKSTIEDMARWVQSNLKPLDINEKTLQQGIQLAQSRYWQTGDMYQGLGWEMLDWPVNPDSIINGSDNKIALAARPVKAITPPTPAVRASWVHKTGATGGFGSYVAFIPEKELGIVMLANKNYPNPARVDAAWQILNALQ
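AmpC (5.3 nM in the dispensed reagent) in 20 mM phosphate pH 7.0 with 0.01% (detergent screen) or 0.0001% Triton X-100 was preincubated with compounds for 15 min at room temperature. Nitrocefin was then added from an 800 uM solution, and hydrolysis was followed at 480 nm.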
SARS PLP yeast: SARS-CoV PLP inhibition in yeast; AID 485353; Potency, µM (highest dose often 32.9 µM), without a hit: at the top dose activity, positive = growth rescue, actives largely listed as activators; hit rate 0.19% among 330,000; S. cerevisiae expressing SARS-CoV PLpro, growth rescue; calls by dose curve; also: 0% is about no effect; nearly all actives have a fitted effect of over 55% in size
AmpC inh detg: inhibitors of E. coli AmpC beta-lactamase with detergent; P00811; AmpC hydrolysis of nitrocefin, absorbance 480 nm, 0.01% Triton; Potency, µM (doses to about 114 µM), for the others: top-dose activity change, negative = inhibition, actives largely listed as inhibitors; hit rate 0.041% among 370,000;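 also: 0% = no-compound wells and -100% = no-enzyme wells; nearly all actives have a fitted effect of over 25% in size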
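AmpC (5.3 nM in the dispensed reagent) in 20 mM phosphate pH 7.0 with 0.01% (detergent screen) or 0.0001% Triton X-100 was preincubated with compounds for 15 min at room temperature. Nitrocefin was then added from an 800 uM solution, and hydrolysis was followed at 480 nm.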
Pf growth 96h: P. falciparum growth inhibition at 96 hour, primary screen for plastid delayed-death inhibitors | P. falciparum luciferase reporter growth, 96 h | Potency, µM (highest dose often 28.7 µM), for inactives: at the highest dose activity change, negative = inhibition, most hits filed as inhibitors | hit rate 6.9% among 320,000 | AID 504834; also: % is scaled to controls: 0 for no effect and ±100 for the full control effect
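Luminescence readout: decreased luciferase signal marks inhibited growth of reporter-expressing P. falciparum in infected red cells (2% hematocrit, 0.05% parasitemia final), exposed to compound two generations (96 h, 37 C, 5% CO2).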
Pf growth 48h: P. falciparum growth inhibition at 48 hours (one generation); P. falciparum luciferase growth in erythrocytes, 48 h; hit rate 5.9% among 310,000; AID 504832; Potency, µM (series often up to 28.7 µM), inactives show at the highest dose activity change, negative = inhibition, most hits filed as inhibitors; also: % is scaled to controls: 0 for no effect and ±100 for the full control effect
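Luciferase-expressing P. falciparum in infected erythrocytes (2% hematocrit, 0.1% parasitemia final) in RPMI 1640/0.5% Albumax were exposed to compound for 48 hours at 37 C, 5% CO2; growth read as luminescence.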
Sm TGR block: S. mansoni TGR enzyme inhibition | purified TGR, DTNB reduction, TNB absorbance 405 nm | Potency, µM (titrated, usually from 114 µM), for the others: top-dose activity change, negative = inhibition, actives largely listed as inhibitors | hit rate 3% among 360,000 | AID 485364; also: % is scaled to controls: 0 for no effect and ±100 for the full control effect; nearly all actives have a fitted effect of over 60% in size
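Kinetic colorimetric format: TGR-catalysed, NADPH-driven DTNB reduction monitored via TNB absorbance. Enzyme dispensed at 20 nM; compound exposure 15 min at room temperature before reaction start.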
The depositor's hits bear a star; ? = inconclusive; . = no result given; [ ] = another dose, or the depositor's remark. Unless noted, calls follow the shape of the dose curve; as a rule, active = well fitted curve in the direction sought with a large enough effect; inconclusive = small, poorly fitted or top-dose-only effect, or another doubt; inactive = no such curve, though single readings can be large; an effect the other way counts as inactive or inconclusive. Potency is read from the fitted curve at half-maximal effect.

SMILES | AmpC inh no detg | SARS PLP yeast | AmpC inh detg | Pf growth 96h | Pf growth 48h | Sm TGR block
CCc1cc2c(-c3ccccc3)cc(=O)oc2cc1OCC(C)=O | 46% | 0% | -17% | 13µM* | -24% | -13%
Cc1ccc(C(=O)N/N=C/C=C/c2ccccc2)cc1 | -28% | -1% | 0% | 1.7µM* | -30% | 15%
CCOC(=O)C1=C(c2ccccc2)Nc2ncnn2C1c1cc(OC)cc(OC)c1OC (stereo not drawn) | 22% | 0% | ? | ? | ? | -28%
O=C(c1ccc(-c2cccc(C(F)(F)F)c2)o1)N1CCOCC1 | 35% | 0% | ? | 6% | 31% | -14%
CCOc1ccc(CN(C(=O)c2cc(=O)c3cc(Cl)ccc3o2)C2CCS(=O)(=O)C2)cc1 (stereo not drawn) | . | . | 5% | . | . | 6%
O=C(Cn1nnc(-c2ccccc2Cl)n1)NCc1ccc2c(c1)OCO2 | -19% | -2% | 0% | 25% | 7% | 3%
O=C(NCCSCc1ccc(Cl)cc1)c1cccs1 | -31% | -4% | -12% | 10µM* | 3.3µM* | 4%
COc1ccc(-c2[nH]ncc2C(=O)NCc2ccccc2OC)cc1 | . | . | 5% | . | . | 3%
COc1ccc(N2CCN(C(=O)CCc3ccc(S(=O)(=O)NC(C)C)cc3)CC2)cc1 | -11% | -32% | 0% | -11% | -22% | -18%
Cc1ccc(C(=O)NC(C)c2ccc(-n3ccnc3)cc2)cc1S(=O)(=O)N1CCOCC1 (stereo not drawn) | 75% | -2% | 0% | ? | ? | -4%
Cc1cccc(N(C)C(=O)C(Cc2ccccc2)NS(=O)(=O)c2cccc3nsnc23)c1 (stereo not drawn) | . | . | 1% | . | . | 2%
O=C1OC(c2ccccc2)=C/C1=C/N1CCOCC1 | -9% | -10% | -11% | ? | 159% | 40µM*
CN(C)c1ccc(CNC(=O)C2CCN(S(=O)(=O)c3ccc4c(ccn4C)c3)CC2)cc1 | . | . | -1% | . | . | 2%
CC(=O)Nc1ccc(S(=O)(=O)Oc2cccc(N3C(=O)C4CCCCC4C3=O)c2)cc1 (stereo not drawn) | -1% | 4% | 1% | 89% | 13µM* | 12%
O=C(N/N=C/c1c[nH]c2ccccc12)c1cc(Cl)ccc1O | 16µM* | -4% | -9% | 1% | 30% | -35%
COc1ccc(-n2cc(-c3ccc(C)cc3)[n+]3c2SCC3)cc1 | -12% | -21% | -1% | ? | 0.59µM* | -6%
CC(C)N(C(=O)CSc1nc(Cc2ccccc2)nc2ccccc12)C(C)C | 27% | -2% | -14% | -2% | 10µM* | 3%
Cc1cccc(C(=O)N2CCN(c3ncnc4c3cnn4-c3ccccc3)CC2)c1 | 1% | 18% | ? | -15% | 9.3µM* | 2%
O=C(Nc1cccc(-c2csc(Nc3ccc(Cl)cc3)n2)c1)c1ccccc1 | -56% | -5% | -6% | ? | ? | 8%
O=C(c1ccc(-n2cncn2)c([N+](=O)[O-])c1)N1CCN(S(=O)(=O)c2ccc(Cl)cc2)CC1 | 97% | -5% | ? | 4.7µM* | ? | -21%
O=C(CSc1nnc(Nc2ccccc2F)s1)Nc1cccc(S(=O)(=O)N2CCCCC2)c1 | -29% | 1% | ? | ? | 22% | -6%
CCOC(=O)N1CCN(C(=O)c2ccc(CS(=O)Cc3ccc(C)cc3)o2)CC1 (stereo not drawn) | 31% | 5% | 0% | ? | 12% | 40µM*
N#Cc1c2c(c(N3CCN(c4ccccn4)CC3)n3c1nc1ccccc13)CCC2 | -12% | 2% | ? | 0.13µM* | . | 40µM*
Cc1cc(C(=O)OCC(=O)c2cccc([N+](=O)[O-])c2)c2cccc(C)c2n1 | -29% | 17% | -10% | 0.41µM* | ? | 0%
